Laboratory results published in PubChem BioAssay (Tox21).
Inconclusive results are not listed. Entries that show only a call come without a potency. Active and inactive are the calls of the source. Calls follow the shape of the dose curve; as a rule, active = well fitted inhibition curve with a large enough effect in the repeat runs; inconclusive = weak or mixed curves; inactive = no such curve, though single readings can be large or run the other way.

Target: Cytochrome P450 2C9 (Homo sapiens) (UniProt P11712)
Sequence (P11712 whole entry, looked up): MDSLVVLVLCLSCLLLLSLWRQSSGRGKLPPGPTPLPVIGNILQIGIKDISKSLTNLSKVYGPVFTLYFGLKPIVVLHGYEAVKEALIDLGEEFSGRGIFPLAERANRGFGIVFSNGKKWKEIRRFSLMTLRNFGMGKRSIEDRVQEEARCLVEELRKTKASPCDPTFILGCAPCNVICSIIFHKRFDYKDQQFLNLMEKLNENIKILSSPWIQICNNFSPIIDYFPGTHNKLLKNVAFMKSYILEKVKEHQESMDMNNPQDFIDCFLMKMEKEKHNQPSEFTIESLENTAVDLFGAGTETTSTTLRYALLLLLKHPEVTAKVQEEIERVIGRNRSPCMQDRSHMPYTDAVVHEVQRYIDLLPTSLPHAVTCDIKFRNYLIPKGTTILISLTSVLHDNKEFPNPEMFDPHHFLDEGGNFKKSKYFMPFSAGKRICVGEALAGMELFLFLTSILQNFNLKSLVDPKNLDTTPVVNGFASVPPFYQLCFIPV
Test: Cytochrome P450 Family 2 Subfamily C Member 9 (CYP2C9) small molecule antagonists: luciferase reporter qHTS assay (AID 1671198); also: nearly all actives have a fitted effect of over 50% in size
Conditions: P450-Glo CYP2C9 enzyme assay, luciferin luminescence; series mostly up to 115 µM
Excerpt: U.S. Tox21 Program National Center for Advancing Translational Sciences [NCATS] U.S. Environmental Protection Agency [EPA] National Institutes of Environmental Health Sciences [NIEHS] National Toxicology Program [NTP] U.S. Food and Drug Administration [FDA] Tox21 Assay Overview: Cytochrome P450 (CYP) enzymes are membrane-bound hemeproteins that play a key role in metabolism of drugs and xenobiotics. Evaluation of the effect of chemicals on CYP isozymes is useful to minimize the adverse drug reactions and toxicities in drug development process. Tox21 chemicals were tested for their effect on CYP enzyme activities by using P450-Glo (TM) screening systems (Promega Corporation, Madison, WI). These systems provide a luminescent method containing proluciferin substrates and are converted to luciferin products by CYP isozymes. The luciferin products formed are detected with a luciferin detection reagent, and the amount of light produced is proportional to CYP activity. P450-Glo (TM) CYP2C9 screening system (Catalog. No. V9790) was used to detect the compounds that interfere in CYP2C9 activity.
Tox21 Assay Protocol Summary: Two ul of enzyme-substrate mix was dispensed into medium binding white/solid 1536-well plates (Greiner Bio-One North America Inc., Monroe, NC) using a BioRaptr Flying Reagent Dispenser (FRD, Beckman Coulter, Brea, CA). […] The assay plates were incubated at room temperature for 10 min. Then 2 ul of NADPH regeneration solution was added to each well of the assay plates using an FRD and incubated at 37C for 1 h. The reaction was stopped by adding 4 ul of detection reagent using an FRD and after 20 min incubation at room temperature the luminescence signal was measured using a ViewLux plate reader (Perkin Elmer, Shelton, CT). Data were expressed as relative luminescence units.
Potency is read from the fitted curve at half-maximal effect.

Compound	Potency
CCc1ccc(C=O)cc1	inactive
Nc1ccc2cc(S(=O)(=O)O)cc(O)c2c1	35.4 µM (active)
O=C(c1ccc(O)cc1)c1ccc(O)c(O)c1O	inactive
CCC(CC)CO	inactive
O=C(OCc1ccccc1)C(=O)OCc1ccccc1	inactive
c1ccc2c(c1)ccc1c3ccccc3ccc21	inactive
Nc1cccc(O)c1	25.9 µM (active)
CC(C)C(=O)OCc1cccc(OC(=O)[C@@H]2N3C(=O)[C@@H](NC(=O)Cc4ccccc4)[C@H]3SC2(C)C)c1	12.3 µM (active)
CCOC(=O)[C@H](CCc1ccccc1)N[C@@H](C)C(=O)N1C(=O)N(C)C[C@H]1C(=O)O	inactive
Cc1cc(C(C)(C)C)c(O)c(C)c1CC1=NCCN1	inactive
N#Cc1ccc(C(=O)O)cc1	inactive
CCN1CCc2nc(N)oc2CC1	inactive
CC(N)C(=O)OC(C)(C)Cc1ccc(Cl)cc1 (stereo not given)	15.5 µM (active)
Cc1ccc2ccc(Cl)cc2n1	inactive
CCn1ccc(NS(=O)(=O)c2ccc(N)cc2)nc1=O	inactive
CCCCCCCCCCCCCC	inactive
COP(=O)(OC)OC(c1ccc(Cl)cc1)P(=O)(OC)OC (stereo not given)	inactive
CC(C)OC(=O)CCCCC(=O)OC(C)C	inactive
O=Cc1ccc(Cl)c(Cl)c1	inactive
CC(C)(C)NC(N)=O	inactive

Compound	Potency
CC(CO)c1ccccc1 (stereo not given)	inactive
CCC(C)NC(N)=O (stereo not given)	inactive
CCCC/C=C\CCCCCCCCCC=O	inactive
CNC(=O)[C@H]1O[C@@H](n2cnc3c(NCc4cc(Cl)ccc4OCc4cc(C)no4)ncnc32)[C@H](O)[C@@H]1N	inactive
C=C(C)C1CCC(C)(O)CC1 (stereo not given)	inactive
CC(C)CCCC(C)(C)O	inactive
COc1cc2c(cc1OC)C(=O)CC2	inactive
CC(=O)NCCCCCC(=O)O	inactive
CCCCCCOC(=O)CC	inactive
O=C1c2ccccc2C(=O)C1c1ccccc1	inactive
O=C(CS(=O)Cc1ccco1)NC/C=C\COc1cc(CN2CCCCC2)ccn1 (stereo not given)	inactive
CC(=O)CCCCn1c(=O)c2c(ncn2C)n(C)c1=O	inactive
O=C(O)C(=O)Cc1ccccc1	inactive
CCOc1cc(NC(C)=O)ccc1C(=O)OC	inactive
C=C(C)C(=O)OCCNC(C)(C)C	inactive
CCCCC(CC)COCCO (stereo not given)	inactive
CC(=O)OC(C)OC(=O)C(C)c1ccc(-c2ccccc2)c(F)c1 (stereo not given)	3.47 µM (active)
CC(C)CC(C)CC(C)CC(C)COC(=O)c1ccccc1C(=O)OCC(C)CC(C)CC(C)CC(C)C (stereo not given)	58.7 µM (active)
COc1cc(C(=S)N2CCOCC2)cc(OC)c1OC	inactive
O=C1CC(c2ccc(Cl)cc2)CC(=O)N1	inactive
